FMDV FLuc = antivirals against foot and mouth disease virus; FMDV antiviral cell assay, firefly luciferase signal; Potency, µM (series often up to 57.5 µM), for the others: at the top dose activity change, negative = inhibition, most hits filed as inhibitors; 0.23% of 120,000 active; AID 1745856; further: nearly all actives have a fitted effect of over 60% in size
FMDV RLuc = antivirals against foot and mouth disease virus replicon. 0.32% of 120,000 active. AID 1745857. FMDV replicon cells, Renilla luciferase signal. Potency, µM (doses to about 57.5 µM), for the others: top-dose activity change, negative = inhibition, hits mostly inhibitors; further: nearly all actives have a fitted effect of over 55% in size
An asterisk follows results filed as active; ? = inconclusive; ! = not confirmed by another sample; [ ] = remark or other dose. A selection: hits, their analogues and other compounds. The true share with any hit is near 0.4%. The call rests on the fitted dose curve. On the % scale 0 is the no-effect control and ±100 the full control effect; potency means the concentration at half of the fitted maximal effect.

SMILES	FMDV FLuc	FMDV RLuc
O=C(Nc1ccc2ccccc2n1)c1ccc(S(=O)(=O)N2CCCCC2)cc1	?	32µM*
COc1ccc(C(=O)/C(=C/c2ccccn2)c2nc3ccccc3o2)cc1	-102%	28µM*
Cn1c(SCc2coc(-c3cccs3)n2)nnc1-c1ccccc1	0%	22%
COc1ccc2cc(/C=C(/C#N)c3nc4ccccc4[nH]3)ccc2c1	225%	10µM*
COc1ccc(C(=O)Nc2cnc3c(cnn3C(C)C)c2)cc1S(=O)(=O)N1CCCC1	32µM*	?
Cc1oc2ncnc(N3CCOCC3)c2c1C(=O)NCC1CCN(CCc2ccc(F)cc2)CC1	-5%	-11%
COc1cc(OC)c2c(C)c(CC(=O)Nc3ccc4c(c3)OCCO4)c(=O)oc2c1	169%	-3%
CCCCS(=O)(=O)c1oc(-c2ccc(F)cc2)nc1S(=O)(=O)c1ccccc1	28µM*	6%
CCN(c1ccccc1)S(=O)(=O)c1ccc(/C=C\c2onc(C)c2NC(=O)C2CC2)cc1	?	0%
CCOc1cc(OCC)cc(C(=O)Nc2ccc(N3CCN(C(=O)c4ccccc4C)CC3)cc2)c1	-7%	-7%
Cc1nc(/C=C/C(=O)N2CCCCCC2)cs1	8%	2%
COc1ccccc1-c1cc2nc(C)c(CCC(=O)Nc3cc(C)ccc3C)c(C)n2n1	35µM*	-13%
Cc1ccc(C)c(Nc2cc(C(=O)NCCCN(C)C3CCCCC3)c3ccccc3n2)c1	-14%	32µM*
CCOc1ccc(C(=O)Nc2nc(C)cs2)cc1OC	1%	4%
COc1nc(C(=O)NCC(C)N(C)C)cc2ccccc12 (stereo not drawn)	-14%	-15%
Cc1nc2nncn2c(NCc2ccc(F)cc2)c1C	?	8.9µM*
CCN1C(=O)c2ccccc2Sc2ccc(NC(=O)Cc3ccc(OC)c(OC)c3)cc21	-3%	-7%
CCn1c(C)c(C(=O)NCc2ccccc2)c2cc(OC)ccc21	17%	40%
O=C(CCNc1nc(Cl)nc2nc[nH]c12)NCCc1c[nH]c2ccc(Cl)cc12	11%	6%
Cc1nc2ccccc2c(=O)n1-c1ccc(NC(=O)c2cccc([N+](=O)[O-])c2)cc1	7%	-22%
Cc1ccccc1C(C)NC(=O)c1ccc[n+]([O-])c1 (stereo not drawn)	20%	12%
Cc1nc2ccccc2c(=O)n1-c1ccc(NC(=O)c2ccc([N+](=O)[O-])cc2)cc1	?	2.8µM*
Cn1c(=O)c2c(ncn2Cc2ccc(F)cc2)n(C)c1=O	8%	-6%
O=[N+]([O-])c1cccc(CON=C2CCC3(CC2)OCCO3)c1	2µM*	-8%
CN(Cc1cc2ccccc2[nH]c1=O)C(=O)c1cccc(Cl)c1	-2%	1%
SMILES	FMDV FLuc	FMDV RLuc
CCn1c(CCc2cccc(NC(=O)c3ccc(C#N)cc3)c2)nc2ccccc21	14µM*	11µM*
CCc1ccc(-c2nc(COC(=O)c3c(C)nsc3N)cs2)cc1	?	1.4µM*
Cc1cc(C(=O)Nc2c(C)nn(Cc3ccc(F)cc3)c2C)no1	1%	4%
O=C1CCc2c(Cl)cc(Cl)c(O)c21	9%	-8%
Cc1ccc(OCCn2cc(C(=O)C3CC3)c3ccccc32)cc1	68%	41%
COc1ccc(NC(=O)C(C)Oc2cccc(C)c2C)c2cccnc12 (stereo not drawn)	?	4µM*
O=C1CCC(C(=O)Nc2ccc(Cl)c(Cl)c2)N1 (stereo not drawn)	1%	-11%
Cc1ccc(Cl)cc1-n1ncc2c(NC3CCCCCC3)ncnc21	?	25µM*!
COc1ccc2sc(N(Cc3cccnc3)C(=O)c3cccs3)nc2c1	?	3.2µM*
COc1ccc(CCNc2ncnc3onc(C)c23)c(OC)c1	?	0.89µM*
COc1cc(C2CC(=O)N(CC(=O)Nc3ccccc3C)c3ccccc3S2)cc(OC)c1OC (stereo not drawn)	-14%	4%
O=C(Nc1ccncc1)c1ccc(SC(F)(F)F)cc1	?	20µM*
COc1ccc(-n2nnnc2C2CCN(S(=O)(=O)c3cc(OC)ccc3OC)CC2)cc1	?	25µM*
COc1ccccc1CNC(=O)c1c(O)nc2c(C)cccn2c1=O	?	35µM*
C=C(C)Cn1c(SCCCCCC)nc2c1c(=O)[nH]c(=O)n2C	7%	-5%
Cc1ccc(-n2ncc3c(NC4CCCCCC4)ncnc32)cc1Cl	107%	-1%
COc1cc(CNC(=O)N2CCN(Cc3ccc(Br)s3)CC2)ccc1OC(F)F	190%	13%
O=C(Nc1cccc2ncccc12)c1ccc([N+](=O)[O-])cc1	8%	-5%
COc1ccc(NC(=O)c2nc(S(=O)(=O)Cc3ccc(C)cc3)ncc2Cl)cc1	0%	14%
CC1(C)CC(=O)C2=C(C1)Nc1[nH]n(-c3ccccc3)c(=O)c1C2c1ccc(O)cc1 (stereo not drawn)	2%	10µM*
CC(=O)C1=C(C)Oc2ncn3nc(COc4cccc(C)c4C)nc3c2C1c1ccco1 (stereo not drawn)	-7%	-7%
CC(=O)Nc1nc2c(C)cc(NC(=O)Nc3ccccc3)cc2s1	50%	10%
COC(=O)c1ccc(COc2ccc3c(=O)c(-c4ccccc4OC)c(C)oc3c2)cc1	1µM*	-35%
Cc1cc(C(=O)CSc2nnc(CN3CCCC3)n2-c2ccccc2)c(C)n1C1CC1	-1%	-2%
C=CCC1(Nc2c(CC)cccc2CC)CCCCC1	12%	16%
SMILES	FMDV FLuc	FMDV RLuc
O=C(CSc1ccc2ccccc2n1)Nc1ccc2c(c1)CCC2	59%	-1%
CCCn1c(N(C)Cc2ccccc2)nc2c1c(=O)n(C)c(=O)n2C	14µM*	?
CCCCN(C)C(=O)C1CCCN(c2ncnc3onc(C)c23)C1 (stereo not drawn)	?	2µM*
Clc1ccc(-n2ncc3c(NC4CCCCCCCCCCC4)ncnc32)cc1	5%	-5%
Cc1ccc(S(=O)(=O)N2CCc3cc(C(=O)Nc4ccc(C(F)(F)F)cc4)ccc32)cc1	2%	136%
O=C(Cn1c(=O)oc2cc(S(=O)(=O)N3CCCCC3)ccc21)NCc1ccc(F)cc1	15%	-15%
CC(C)S(=O)(=O)c1oc(-c2ccc(F)cc2)nc1S(=O)(=O)c1ccccc1	?	4%
O=c1c2ccccc2nc(/C=C/c2cccc3ccccc23)n1-c1ccccc1Cl	?	25µM*
CCCCOC(=O)c1ccc(NC(=O)c2cc(=O)c3ccccc3o2)cc1	-19%	-5%
Cc1cc(N2CCCC2)nc(Nc2ccc(NC(=O)c3c(F)cccc3F)cc2)n1	24%	5%
CCCCc1ccc(C(Nc2ccc3nnnn3n2)c2cccs2)cc1 (stereo not drawn)	-1%	60%
COc1ccc(NC(=O)c2nnc(COCC(=O)NC3CCCCC3)s2)cc1	62%	0%
COc1ccc(C(=O)Nc2ccc3oc(-c4ccncc4)nc3c2)cc1OC	0%	-5%
Cc1ccc2oc(C(=O)N3CCC(c4nc5ccccc5s4)CC3)c(C)c2c1	-6%	-16%
COc1ccc(Cc2nnc(SCC(=O)c3ccc(Cl)cc3)n2CC(C)C)cc1	-3%	31%
